A selection: hits, their analogues and other compounds. The true share with any hit is near 2.9%.
PG9 Ab binder: small molecules binding HIV-1 gp120 antibody PG9; AID 624416; TR-FRET gp120-PG9 antibody binding; inhibition, % at 6.7 µM; actives 0.43% (n = 360,000); in the data active means inhibition above about 8.5%
PGE2 EP2 inh: inhibitors of human EP2 prostaglandin E2 receptor; P43116; C6 glioma cells expressing human EP2, cAMP TR-FRET; cells stimulated with saturating PGE2; inhibition, % at 25 µM; actives 0.52% (n = 260,000); AID 1422;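 active means percent inhibition above 40 after rounding to a whole number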;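 further: rat C6 glioma host cells with rolipram phosphodiesterase inhibitor present; the protocol text gives 20 µM as final concentration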
Target sequence (P43116 whole entry, looked up): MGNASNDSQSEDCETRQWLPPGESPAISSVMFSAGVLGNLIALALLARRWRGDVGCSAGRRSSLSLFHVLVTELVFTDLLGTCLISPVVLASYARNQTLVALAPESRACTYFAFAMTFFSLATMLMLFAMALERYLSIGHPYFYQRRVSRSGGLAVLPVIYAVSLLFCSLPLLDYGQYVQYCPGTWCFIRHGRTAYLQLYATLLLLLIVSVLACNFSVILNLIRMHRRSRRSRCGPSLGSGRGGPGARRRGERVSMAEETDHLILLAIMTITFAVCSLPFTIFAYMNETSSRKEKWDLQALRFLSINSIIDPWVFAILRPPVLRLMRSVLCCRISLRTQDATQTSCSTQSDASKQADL
NR1D1 modulator: modulators of human Rev-erb alpha DNA binding; AID 1259318; activity, % at 10 µM; actives 0.79% (n = 370,000); P20393; Rev-erbα–FITC-DNA binding, fluorescence polarization, 90 min;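 active means activity above about 14%, limit read from the data; passing the limit was not always enough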
SKN-1 inh: C. elegans SKN-1 inhibition | actives 0.49% (n = 360,000) | inhibition, % at 21.8 µM | AID 624304 | C. elegans VP596 Pgst-4::GFP/RFP ratio, acrylamide-induced, 24 h;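 active means interference check ratio from 0.5 to 1.5 plus GFP to RFP signal ratio inhibition reaching or exceeding a fixed threshold, cut at about 30% in these data, passing the limit was not always enough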
RAM inhibit: blocks the yeast RAM network; S. cerevisiae dse1pr::URA3 reporter, 5-FOA growth OD615, 2 d; analog-sensitive cbk1-as2 kinase mutant strain; inhibition, % at 50 µM; actives 1.8% (n = 190,000); AID 868;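 active means inhibition above a set limit, 3 SD over mean compound inhibition, cut at about 8.4% in these data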;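 further: inhibition rescues growth on 5-FOA so higher OD means more RAM inhibition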
EP2 mod: modulators of human EP2 prostaglandin E2 receptor; EP2-expressing cells, cAMP HTRF FRET, PGE2 co-stimulation; actives 0.83% (n = 260,000); induction, % at 25 µM;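 active means compounds whose cAMP rise, as percent of the full-agonist control response, exceeds 60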;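 further: rat C6 glioma line stably carrying human EP2 under a CMV promoter; the protocol text gives 20 µM as final concentration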
PG9 bind confirm: confirmation of small molecules binding HIV-1 gp120 antibody PG9; actives 90% (n = 1,500); inhibition, % at 6.7 µM; AID 651571; TR-FRET PG9 antibody binding, biochemical; shares compounds with PG9 Ab binder; in the data active means inhibition above about 9%
PGV04 Ab binding: counter-screen for PG9 binders: binding control antibody PGV04; AID 651604; TR-FRET PGV04 antibody-gp120 binding, biochemical; inhibition, % at 6.7 µM; actives 95% (n = 1,500); shares compounds with PG9 Ab binder; in the data active means inhibition above about 9.5%
PG9 bind DR: PG9 antibody binding, dose response; shares compounds with PG9 Ab binder; TR-FRET PG9 antibody-gp120 binding inhibition; IC50, µM; 95 tested, under 10 active; AID 651848; in the data active means IC50 below about 10 µM
PGV04 binding DR: PGV04 binding, dose response counter-screen; actives 20% (n = 95); IC50, µM; AID 651937; shares compounds with PG9 Ab binder; TR-FRET binding to control antibody PGV04
PG126 DR counter: counter-screen for PG9 binders: binding to control antibody PG126 | shares compounds with PG9 Ab binder | TR-FRET binding to antibody PG126, counterscreen | IC50, µM | actives 20% (n = 95)
Numbers stand for hits; 0 = inactive; - = no result shown. Unless noted, no stated cut-off is given here; in the data, active means IC50 below about 9 µM; inactive means the rest.

SMILES	PG9 Ab binder	PGE2 EP2 inh	NR1D1 modulator	SKN-1 inh	RAM inhibit	EP2 mod	PG9 bind confirm	PGV04 Ab binding	others
CCn1c(NN)nc2sc3c(c2c1=O)CC(C)(C)OC3	-	0	-	-	-	0	-	-
CCOC(=O)c1c(C)[nH]c(C(=O)COC(=O)COc2ccc(OC)cc2)c1C	35	0	0	0	0	0	35	53
Cc1cccc(-c2nnc(NC(=O)c3ccc(N4C(=O)CCC4=O)cc3)s2)c1	17	0	0	0	0	0	0	12
CCCC(=O)Nc1nnc(-c2cccc(OCC)c2)s1	15.9	0	0	0	0	0	22.2	38.6
CCS(=O)(=O)Nc1ccc(-c2ccc(NS(=O)(=O)CC)c(OC)c2)cc1OC	17	0	0	0	0	0	14	16
Cc1nn(CC(=O)N(Cc2ccccn2)C2CC2)c(=O)c2cc3occc3n12	-	0	-	-	-	0	-	-
CS(=O)(=O)c1cnc2ncnn2c1C1CCN(C(=O)c2cc(F)cc(F)c2)CC1	-	-	-	-	-	0	-	-
CCc1ccc2nc(SCC(=O)N3CC(=O)Nc4ccccc43)c(C#N)cc2c1	0	0	0	0	0	0	-	-
O=C1NC2(CCN(C(=O)c3ccccn3)CC2)Nc2ccccc21	-	0	-	-	-	0	-	-
CC(=O)c1c(OC(=O)c2ccccc2)ccnc1C(F)(F)F	9.2	-	0	0	-	-	11	11
COc1ccc(Oc2nc(C)nc3c2oc2ccccc23)cc1	0	0	0	0	0	0	-	-
COc1ccc(C)cc1NC(=O)COC(=O)c1ccc2c(c1)OCO2	24	-	0	0	-	-	24	28
O=C(c1ccc2ccccc2c1)c1cccc(F)c1C(=O)O	12.6	-	0	0	-	-	11.8	17.3
Cc1ccc(C(=O)CSc2nc(C)cc(SCc3nnc(-c4ccccc4)o3)n2)cc1	9.4	0	0	0	0	0	15	22
CCOC(=O)C(CC)Sc1nnc(COc2ccc(Cl)c(C)c2)n1CC (stereo not drawn)	-	0	-	-	-	0	-	-
Nc1nc(CC(=O)NNC(=O)/C=C/c2ccccc2)cs1	-	0	-	-	-	0	-	-
O=C(CN1CCCCCC1)Nc1ccc2ccccc2c1	-	0	-	-	-	0	-	-
CC(C)(C)CNC(=O)c1cc2c(Br)ccc(Br)c2nc1N	10.0	-	0	0	-	-	0	14.3
N#CC(=C=[N-])C1=C(C#N)C(c2ccccc2F)C([n+]2ccccc2)C(O)(C2CC2)N1 (stereo not drawn)	9.1	0	0	0	0	0	16	24
CCSc1nnc(NC(=O)c2csc(C)c2)s1	12	0	0	0	0	0	19	31
CN(C)CCCn1c(=S)[nH]c2ccccc2c1=O	0	0	0	0	0	0	-	-
Cc1c(Cl)cnc(NC(=O)COC(=O)c2ccc3c(c2)OCO3)c1Cl	28	0	0	0	0	0	16	30
CCSc1nnc(NC(=O)C(Cc2ccccc2)n2cccc2)s1 (stereo not drawn)	10	0	0	0	0	0	21	21	PG9 bind DR=0;PGV04 binding DR=0;PG126 DR counter=0
Cc1nc2c(sc3nc(N4CCOCC4)c4c(c32)CC(C)(C)OC4)c(-c2ccccc2)c1C(=O)O	16	0	0	0	-	0	26	32
COc1ccccc1-c1n[nH]c(=S)o1	18	0	0	0	0	0	13	24
SMILES	PG9 Ab binder	PGE2 EP2 inh	NR1D1 modulator	SKN-1 inh	RAM inhibit	EP2 mod	PG9 bind confirm	PGV04 Ab binding	others
O=C(O)c1ccccc1C(=O)Nc1ccccc1NC(=O)c1ccccc1C(=O)O	0	-	0	0	-	-	-	-
Cc1ccccc1-c1ncc(CN2CCC(O)(c3cccnc3)CC2)cn1	-	0	-	-	-	0	-	-
Cc1ccc(C(=O)C2=C(O)C(=O)N(c3ncccn3)C2c2ccccc2F)o1 (stereo not drawn)	14	-	0	0	-	-	25	32
N#Cc1ccc(Cn2ccc3ccc(-c4ccc5ccn(Cc6ccc(C#N)cc6)c5c4)cc32)cc1	-	-	0	-	-	-	-	-
O=C(NCCN1Cc2ccccc2C1=O)c1cccs1	50.0	0	0	0	0	0	10.1	11.2
O=C(O/N=C\c1ccc(N2CCCCC2)c([N+](=O)[O-])c1)c1ccc(Cl)cc1Cl	0	-	0	0	10	0	-	-
CCOc1ccc(C(=O)CSc2nnc(C(C)C)n2CC)cc1	-	0	-	-	-	0	-	-
O=[N+]([O-])c1cccc(S(=O)(=O)Nc2nc3ccccc3nc2Nc2cccc(S(=O)(=O)N3CCCCC3)c2)c1	0	0	0	0	0	0	-	-
CC[C@H](Cn1nc(-c2ccc(F)c(F)c2)ccc1=O)NC(=O)Cc1nonc1C	-	-	-	-	-	0	-	-
O=c1ccc(-c2cccs2)nn1C[C@H]1CCCN1S(=O)(=O)c1cccc2nonc12	-	-	-	-	-	0	-	-
Cc1ccc(C(=O)C2=C(O)C(=O)N(c3ncccn3)C2c2ccc(F)cc2)o1 (stereo not drawn)	16	0	0	0	-	0	18	27
COC(=O)C1=C(O)CNC1=O	-	0	-	-	-	0	-	-
COCCNC(=O)c1cc(-c2cccnc2)nc2ccc(Br)cc12	8.6	0	0	0	0	0	0	14.2
COc1ccc(C(=O)CSc2nc(N)nc(SC)c2C#N)cc1	21	0	0	0	0	0	23	28
CC1(C)Cc2c(C#N)c(SCC(=O)c3ccccc3)nc(N3CCOCC3)c2CO1	42	-	0	0	0	0	9.3	86
Cc1ccccc1NC(=O)C[C@H]1CC[C@H]2[C@@H](COc3ccc(NC(=O)Nc4ccccc4)cc3C(=O)N2C)O1	-	-	0	-	-	-	-	-
Cc1ccc(N2CCN(S(=O)(=O)c3ccc4oc(=O)ccc4c3)CC2)c(C)c1	0	-	0	43	-	-	-	-
CCc1nnc(NC(=O)Cc2ccc(OCc3c(C)noc3C)cc2)s1	19	0	0	0	0	0	19	42
COc1ccc(Cl)cc1-c1n[nH]c(=S)o1	37	0	0	0	0	0	36	48
c1ccc2c(-c3csc(-c4ccncc4)n3)c[nH]c2c1	0	0	0	0	0	0	-	-
NC(=NC(=O)c1ccc(OCC(F)(F)F)nc1)c1ccccc1	0	0	0	38	-	0	-	-
Cc1coc2c(C)c3oc(=O)c4c(c3cc12)CCCC4	0	0	0	0	-	-	-	-
